Results from PubChem BioAssay AID1159580 (chemical genetic matrix, 2015).
Values joined by “and” are separate entries in the source; they are usually repeats but may differ in a detail not shown here. Equal values may be shown once. Out of some 5,500 compounds screened, about 2,000 (36%) were called active. Another 18% or so got no clear call; they are omitted. Cut-off read from the data, not from the text of the source: active = normalized growth mostly below about 0.91 (no sharp cut-off); inconclusive = no clear call, values can overlap the other calls; inactive = mostly above about 0.92. Some of the results follow.

Test: chemical genetic growth profiling, strain panel (AID 1159580);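 note: tested at 20 µM; growth read once vehicle control cultures reached saturation at 30 °C; 1 = growth at the plate median or of vehicle wells; lower values mean less growth of the strain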
Settings: S. cerevisiae deletion strains, growth OD

Measured: normalized growth

CCOC(=O)[C@H](CCc1ccccc1)N[C@@H](C)C(=O)N1Cc2ccccc2C[C@H]1C(=O)O
inactive: locus YAL021C, strain ccr4, stronger effect = lower value 0.993 | locus YAL026C, strain drs2, stronger effect = lower value 0.981 | locus YAL030W, strain snc1, stronger effect = lower value 1 | locus YBL061C, strain skt5, stronger effect = lower value 0.99 | locus YBR009C, strain hhf1, stronger effect = lower value 1.02 | locus YBR021W, strain FUR4, stronger effect = lower value 1.01 | locus YBR023C, strain chs3, stronger effect = lower value 0.984 | locus YBR171W, strain sec66, stronger effect = lower value 0.997 | locus YBR229C, strain ROT2, stronger effect = lower value 1 | locus YBR231C, strain swc5, stronger effect = lower value 1 | locus YBR279W, strain paf1, stronger effect = lower value 0.98 | locus YCL011C, strain gbp2, stronger effect = lower value 0.998 | locus YCL016C, strain dcc1, stronger effect = lower value 0.963 | locus YCL029C, strain bik1, stronger effect = lower value 1.01 | locus YCL061C, strain MRC1, stronger effect = lower value 1.01 | locus YCL069W, strain vba3, stronger effect = lower value 0.986 | locus YCR088W, strain abp1, stronger effect = lower value 1 | locus YDL005C, strain med2, stronger effect = lower value 1.01 | locus YDL035C, strain GPR1, stronger effect = lower value 1.02 | locus YDL040C, strain nat1, stronger effect = lower value 1 | locus YDL074C, strain BRE1, stronger effect = lower value 0.996 | locus YDL101C, strain DUN1, stronger effect = lower value 1.01 | locus YDL134C, strain PPH21, stronger effect = lower value 1 | locus YDL185W, strain tfp1, stronger effect = lower value 1.01 | locus YDL192W, strain arf1, stronger effect = lower value 1.01 | locus YDR001C, strain nth1, stronger effect = lower value 1 | locus YDR069C, strain doa4, stronger effect = lower value 1 | locus YDR101C, strain arx1, stronger effect = lower value 0.999 | locus YDR137W, strain rgp1, stronger effect = lower value 0.983 | locus YDR159W, strain sac3, stronger effect = lower value 0.964 | locus YDR162C, strain NBP2, stronger effect = lower value 1.01 | locus YDR195W, strain ref2 0.965 | locus YDR297W, strain sur2, stronger effect = lower value 1.01 | locus YDR318W, strain mcm21, stronger effect = lower value 1.01 | locus YDR334W, strain swr1, stronger effect = lower value 1.02 | locus YDR335W, strain msn5, stronger effect = lower value 0.984 | locus YDR388W, stronger effect = lower value 1.01 | locus YDR392W, strain spt3, stronger effect = lower value 0.931 | locus YDR502C, strain sam2, stronger effect = lower value 1.03 | locus YEL003W, strain gim4, stronger effect = lower value 1.02 | locus YEL037C, strain rad23, stronger effect = lower value 1.01 | locus YEL061C, strain CIN8 (second series), stronger effect = lower value 1.03 | locus YEL061C, strain CIN8, stronger effect = lower value 1.01 | locus YER015W, strain faa2, stronger effect = lower value 1.01 | locus YER016W, strain bim1, stronger effect = lower value 1.02 | locus YER110C, stronger effect = lower value 1.01 | locus YER111C, strain swi4, stronger effect = lower value 0.989 | locus YER155C, strain BEM2 (second series), stronger effect = lower value 1.06 | locus YER155C, strain BEM2, stronger effect = lower value 0.995 | locus YER167W, strain BCK2, stronger effect = lower value 1.01 | locus YFR010W, strain ubp6, stronger effect = lower value 0.998 | locus YGL078C, strain dbp3, stronger effect = lower value 1.01 | locus YGL086W, strain mad1, stronger effect = lower value 1 | locus YGL167C, strain pmr1, stronger effect = lower value 1 | locus YGL173C, strain kem1, stronger effect = lower value 0.993 | locus YGL227W, strain vid30, stronger effect = lower value 0.986 | locus YGL240W, strain doc1, stronger effect = lower value 1.02 | locus YGL248W, strain PDE1, stronger effect = lower value 1 | locus YGL253W, strain hxk2, stronger effect = lower value 0.926 | locus YGR078C, strain PAC10, stronger effect = lower value 1 | locus YGR135W, strain pre9, stronger effect = lower value 1.03 | locus YGR229C, strain SMI1, stronger effect = lower value 1.02 | locus YGR252W, strain gcn5, stronger effect = lower value 0.999 | locus YHR013C, strain ard1, stronger effect = lower value 0.953 | locus YHR027C, strain rpn1, stronger effect = lower value 1.01 | locus YHR030C, strain SLT2, stronger effect = lower value 1.01 and 0.988 | locus YHR079C, strain IRE1 (second series), stronger effect = lower value 1.01 | locus YHR079C, strain IRE1, stronger effect = lower value 0.976 | locus YHR094C, strain hxt1, stronger effect = lower value 1 | locus YHR129C, strain ARP1, stronger effect = lower value 1 | locus YHR142W, strain chs7, stronger effect = lower value 0.935 | locus YHR200W, strain rpn10, stronger effect = lower value 1.01 | locus YIL066C, strain RNR3, stronger effect = lower value 1.01 | locus YIL073C, strain SPO22, stronger effect = lower value 1.08 | locus YIL125W, strain kgd1, stronger effect = lower value 1 | locus YIR030C, strain dcg1, stronger effect = lower value 1.01 | locus YJL092W, strain hpr5, stronger effect = lower value 1.01 | locus YJL095W, strain BCK1 (second series), stronger effect = lower value 1.01 | locus YJL095W, strain BCK1, stronger effect = lower value 0.988 and 0.991 | locus YJL115W, strain asf1, stronger effect = lower value 1.01 | locus YJL129C, strain trk1, stronger effect = lower value 0.983 | locus YJL134W, strain LCB3, stronger effect = lower value 1.01 | locus YJL154C, strain vps35, stronger effect = lower value 1.02 | locus YJL164C, strain tpk1, stronger effect = lower value 1 | locus YJL166W, strain qcr8, stronger effect = lower value 1.03 | locus YJL168C, strain set2, stronger effect = lower value 1.01 | locus YJL187C, strain SWE1 (second series), stronger effect = lower value 1 | locus YJL187C, strain SWE1, stronger effect = lower value 1.01
